Assay outcomes deposited in PubChem BioAssay by several laboratories.
This is a sample that favours compounds with a hit; in the whole collection about 4.1% have one here.
PolyA inh – blocks polyadenylation in yeast reporter cells; activity score, % at 12 µM; AID 1875; S. cerevisiae SKY197-pL101 polyadenylation reporter, beta-gal luminescence; efflux-impaired pdr1/pdr3 knockout yeast; score 100 = 6 SD above DMSO; actives 0.02% (n = 300,000);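 active = lowest replicate activity score at least 50, where 100 means six control SD above control mean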;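 also: yeast exposed to compound for 9 h at 30 °C; higher score means more reporter readthrough which indicates perturbed polyadenylation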
DAX1 inh-1 – inhibitors of human orphan nuclear receptor DAX1 (NR0B1) | HEK293 Gal4-DAX1 luciferase reporter, luminescence | P51843 | AID 504766 | actives 0.99% (n = 340,000) | inhibition, % at 6.75 µM;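 active = inhibition above the mean over all tested compounds plus 3 SD, cut at about 4.2% in these data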;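 also: 0% = DAX1-transfected cells with DMSO and 100% = empty-vector control cells with DMSO; inhibition shows as a rise in luminescence from relieved DAX1 repression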
Target sequence (P51843 207-470 limits assumed): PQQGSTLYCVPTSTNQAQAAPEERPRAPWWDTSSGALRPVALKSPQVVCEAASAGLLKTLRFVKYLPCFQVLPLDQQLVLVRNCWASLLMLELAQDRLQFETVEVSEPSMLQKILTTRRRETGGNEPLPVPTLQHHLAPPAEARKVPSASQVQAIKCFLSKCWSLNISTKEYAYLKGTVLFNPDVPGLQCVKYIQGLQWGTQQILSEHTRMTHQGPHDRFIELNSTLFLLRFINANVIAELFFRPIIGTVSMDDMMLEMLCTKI
hgDAF12 agonist – activates the H. glycines DAF-12 receptor ligand-binding domain; HEK293 GAL4-hgDAF12 UAS-luciferase reporter, agonist luminescence; normalized to butyrate control; activation, % at 6.8 µM; actives 1.8% (n = 370,000);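 active = activation above a cutoff set at the mean of all screened compounds plus 3 SD, cut at about 10% in these data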;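 also: 0% = DMSO wells and 100% = sodium butyrate wells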
ssDAF-12 act – activates DAF-12 receptor from parasite S. stercoralis | actives 1% (n = 370,000) | HEK293 ssDAF-12/GRIP1 lit1-tk-luc reporter, luminescence; % of 3 µM dafachronic acid response | activation, % at 6.8 µM | AID 652126;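 active = activation above the mean over all tested compounds plus 3 SD, cut at about 0.9% in these data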;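 also: 0% = DMSO-only wells and 100% = 3 µM delta7-dafachronic acid wells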
DAX1 inh-2 – blocks DAX1 repression of SF-1 activated StAR promoter. HEK293T StAR-luciferase reporter, SF-1/DAX-1 repression relief. inhibition, % at 6.8 µM. actives 1.1% (n = 370,000). AID 652010;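 active = inhibition above the mean over all tested compounds plus 3 SD, cut at about 3.6% in these data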;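 also: 0% = DAX-1 cells with DMSO and 100% = cells lacking DAX-1 with DMSO; higher inhibition means more luminescence from relief of DAX-1 repression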
hcDAF12 agonist – activates DAF-12 receptor from parasite H. contortus. HEK293 hcDAF-12 lit1-tk-luc reporter, luminescence; 0% DMSO, 100% Δ7-dafachronic acid. activation, % at 6.8 µM. actives 1.4% (n = 370,000). AID 652067;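 active = activation above the mean of all tested compounds plus 3 SD, cut at about 5.5% in these data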;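 also: 100% = response to 3 µM Δ7-dafachronic acid high control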
LXR ag – activates human LXR-beta, counter-screen for hcDAF-12 agonists; shares compounds with hcDAF12 agonist; HEK293 Gal4-LXR tk-luc reporter, luminescence, 24 h; normalized: DMSO 0%, positive control 100%; activation, % at 6.8 µM; 3,400 tested, under 10 active;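 active = mean percent activation of the reporter above a cutoff set as the average over tested compounds plus their standard deviation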
hcDAF12 ag – hcDAF-12 agonism, confirmation assay. shares compounds with hcDAF12 agonist. HEK293 hcDAF-12 lit1-tk-luc reporter, luminescence; % of Δ7-dafachronic acid response. activation, % at 6.8 µM. actives 61% (n = 3,400). AID 743032;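 active = mean activation across triplicate tests above the threshold derived from the earlier primary screen, cut at about 5.5% in these data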;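 also: 0% = DMSO only wells and 100% = 3 µM Δ7-dafachronic acid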
An asterisk follows results filed as active; / = no result given.

SMILES	PolyA inh	DAX1 inh-1	hgDAF12 agonist	ssDAF-12 act	DAX1 inh-2	hcDAF12 agonist	LXR ag	hcDAF12 ag
O=C(Nc1ccccc1N1CCCC1)c1cc2ccccc2o1	-12	1	12*	1.9*	2	7.5*	0	6.7*
Cc1ccc(-c2nc(C3CCCN(S(=O)(=O)c4ccccc4)C3)no2)cc1 (centres undefined)	/	/	0	-1	0	-3	/	/
Fc1cccc(Cl)c1/C=C/c1cnc2ccccc2n1	0	2	16*	2.0*	3	20*	2	22*
CCCc1nc2c(C)cc(Br)cn2c1Cc1ccc(C)cc1	/	/	5	0	0	7.4*	0	10*
CCOC(=O)c1ccc(-c2ccc(/C=N/NC(=O)Cc3nnc(N)s3)o2)cc1	10	1	7	0	3.7*	8.8*	0	4
O=C(CCC(=O)NCCCc1ccccc1)NCCCc1ccccc1	-4	1	2	-1	0	7.7*	0	0
COc1cc(/C=N/NC(=O)c2nnn(-c3nonc3N)c2C(C)C)ccc1O	-20	0	12*	-2	0	6.7*	0	1
COc1cc2c(c(OC)c1)C(=O)O[C@H](C)C[C@@H]1O[C@H]1CCCCC(=O)C2	/	/	1	-1	0	0	/	/
C#CCNC(=O)C[C@H]1C[C@@]2(C(=O)OC)C(=C[C@H](C(C)C)O[C@@H]2C2CC2)N(Cc2ccc(Cl)cc2Cl)C1=O	/	/	3	-1	-1	1	/	/
COCC(=O)N(C)[C@H]1C[C@H]2c3[nH]c4cccc(-c5cccc(F)c5)c4c3CCN2C(=O)[C@H]1[C@H](C)O	/	/	-6	-1	0	2	/	/
CCn1ncc(Br)c1C(=O)Nc1ccc(C(C)C)cc1	10	1	10	-1	0	7.8*	0	3
CCN(CC)CCN1C(=O)c2cccc3cc(N)cc(c23)C1=O	8	-2	0	0	0	7.6*	0	5
Nc1cc2c3c(cccc3c1)C(=O)N(CCN1CCCC1)C2=O	-7	-1	-6	1.8*	-1	16*	0	12*
COc1cc(CNc2ccc(N3CCCC3)cc2)ccc1OCc1ccccc1	/	0	6	1	-1	7.7*	0	5.9*
O=c1oc2ccc3ccccc3c2cc1-c1nnc(-c2ccccc2)o1	-3	1	5	-1	1	1	/	/
Cc1ccc(-c2csc(N/N=C/c3ccco3)n2)cc1	-3	0	4	-1	1	1	/	/
Cc1cccc(NC(=O)c2nc[nH]c2C(=O)N[C@@H](CC(C)C)C(=O)OC(C)(C)C)c1	-7	0	1	-1	-1	-2	/	/
Cc1ccccc1Nc1n[nH]c(C)c1[N+](=O)[O-]	7	-1	2	0	1	9.0*	0	4
Cc1ccccc1N=Nc1c(N)[nH]n(-c2ccccc2)c1=O	/	/	8	1	2	6.8*	1	5
O=C(c1ccco1)c1coc2c1cc(O)c1ccccc12	-25	1	6	1.0*	0	7.9*	0	6.1*
O=c1cc(N2CCN(c3cccc(Cl)c3Cl)CC2)[nH]c(=O)n1C1CCCCC1	/	/	0	-1	/	-1	/	/
COc1ccccc1N(Cc1ccccc1)S(=O)(=O)c1cccc(C(=O)Nc2ccc(C(C)=O)cc2)c1	13	1	8	0	1	12*	0	3
Cc1cccc(/N=C/c2c(O)[nH]c3ccccc23)n1	-20	3	12*	1.2*	2	11*	1	9.2*
COC(=O)C1OCOC2C(C(=O)OC)OCOC12 (centres undefined)	/	0	2	0	-1	-1	/	/
O=C(Nc1ccc(Cl)cc1)Nc1ccccc1Sc1ncc([N+](=O)[O-])s1	-10	-1	4	1.1*	0	7.6*	0	1
SMILES	PolyA inh	DAX1 inh-1	hgDAF12 agonist	ssDAF-12 act	DAX1 inh-2	hcDAF12 agonist	LXR ag	hcDAF12 ag
Cc1nn2c3ccccc3nc2c2ccccc12	-16	1	5	1	1	7.5*	0	7.1*
COc1ccc(NC(=O)C(c2ccccn2)N(C(C)=O)c2ccc(C)cc2)cc1 (centres undefined)	-13	-1	4	1.6*	1	10*	0	4
COC(=O)CCCCCCCCC(=O)Nc1nc2ccccc2s1	22	0	1	-1	0	0	/	/
Cn1c(C=O)c(-c2ccc3cc[nH]c3c2)c2ccccc21	/	3	4	0	0	7.7*	0	5
CC1(C)CC(=O)c2ccc(OCc3ccc([N+](=O)[O-])cc3)cc2O1	-17	/	10	1.2*	2	17*	1	11*
Cc1noc(/C=C/N(C)C)c1S(=O)(=O)N1CCCC(C(=O)N2CCc3ccccc32)C1 (centres undefined)	/	0	0	-1	0	2	/	/
O=C(Nc1cccn2ncnc12)c1ccc(Cl)cc1	8	0	2	-2	1	0	/	/
O=C(N[C@@H](Cc1cccnc1)C(=O)N1CCC[C@H]1C(=O)NCCc1ccccc1Cl)c1ccc(Cl)c(Cl)c1	/	/	-1	-2	0	1	/	/
CCOC(=O)CCc1c(C)nc2cc(-c3ccc(Cl)cc3)[nH]n2c1=O	-8	-1	1	-1	1	-1	/	/
Cc1c(C#N)c(=O)c(-[n+]2ccccc2)c([S-])n1-c1ccc(Cl)cc1	1	3	2	-2	1	7.3*	0	0
Cc1ccc(NS(=O)(=O)c2cccc3nsnc23)cc1[N+](=O)[O-]	-15	0	-1	0	0	-1	/	/
CCN(CC)CCCNC(=O)c1cc2c(-c3ccc(Cl)cc3)nn(C)c2s1	9	5.5*	1	0	2	6.6*	0	6.7*
COCCN1CC(=O)N2C(c3cccc(C)c3)c3[nH]c4ccccc4c3C[C@H]2C1=O (some centres undefined)	-4	0	-1	1	0	9.6*	0	3
